Experiments:
Experiment in all cases: log2 ratio of Biotin-Ahx-Ub-VS probe labelling (fragment/DMSO); higher = less target engagement (more negative = stronger competition), active = hit call of the paper (q ≤ 0.05, log2 ratio ≤ -1)
Details in all cases: compound concentration: 200 uM; treatment time: 3 h
[1] = biological target: USP34 (UniProt Q70CQ2)
Method in brief: (§1)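 Each value is an average log2 ratio of fragment to vehicle, tested by unpaired t-test. The underlying Spectronaut label-free quantities were global-median-normalised, and only proteins with ≥2 unique peptides were included. Triplicate HEK293T lysate samples (495 µg) were exposed to fragment at 200 µM or vehicle for 3 h, then to Biotin-Ahx-Ub-VS at 0.5 µM final for 1 h, before NeutrAvidin enrichment of labelled DUBs, LysC and trypsin digestion, and diaPASEF LC-MS/MS.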

[2] = biological target: T1, USP36 (UniProt Q9P275)
T1 sequence (whole entry): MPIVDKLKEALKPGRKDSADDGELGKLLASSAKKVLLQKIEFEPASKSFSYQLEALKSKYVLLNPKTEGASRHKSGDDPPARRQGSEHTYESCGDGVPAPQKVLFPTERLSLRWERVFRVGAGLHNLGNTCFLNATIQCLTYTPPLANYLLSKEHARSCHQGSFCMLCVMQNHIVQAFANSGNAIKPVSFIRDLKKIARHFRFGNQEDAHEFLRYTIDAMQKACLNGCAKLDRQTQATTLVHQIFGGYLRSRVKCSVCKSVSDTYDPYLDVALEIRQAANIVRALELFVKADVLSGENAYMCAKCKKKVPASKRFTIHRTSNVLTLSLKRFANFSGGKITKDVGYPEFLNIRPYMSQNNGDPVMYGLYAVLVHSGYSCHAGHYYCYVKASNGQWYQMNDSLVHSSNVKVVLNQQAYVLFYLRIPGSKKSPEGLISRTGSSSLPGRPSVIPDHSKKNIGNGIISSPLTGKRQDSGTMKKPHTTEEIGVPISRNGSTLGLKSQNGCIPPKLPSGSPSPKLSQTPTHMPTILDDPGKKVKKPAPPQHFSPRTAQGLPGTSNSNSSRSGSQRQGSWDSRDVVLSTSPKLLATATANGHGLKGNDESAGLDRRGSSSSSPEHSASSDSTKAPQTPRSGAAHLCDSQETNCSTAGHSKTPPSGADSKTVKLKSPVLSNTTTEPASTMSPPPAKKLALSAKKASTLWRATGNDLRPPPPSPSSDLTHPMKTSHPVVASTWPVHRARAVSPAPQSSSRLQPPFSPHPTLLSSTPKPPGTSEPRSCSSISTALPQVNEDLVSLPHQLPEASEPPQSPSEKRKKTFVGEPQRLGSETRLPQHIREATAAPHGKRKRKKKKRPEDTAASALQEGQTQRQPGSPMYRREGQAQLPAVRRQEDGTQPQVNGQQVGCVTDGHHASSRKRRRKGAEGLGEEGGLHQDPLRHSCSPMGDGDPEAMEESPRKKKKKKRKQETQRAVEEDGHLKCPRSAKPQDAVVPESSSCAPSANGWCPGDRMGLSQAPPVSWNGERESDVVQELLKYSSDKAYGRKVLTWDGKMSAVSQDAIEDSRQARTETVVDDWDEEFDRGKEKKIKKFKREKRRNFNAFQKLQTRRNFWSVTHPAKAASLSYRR
Method in brief: as §1

[3] = biological target: T2, USP38 (UniProt Q8NB14)
T2 sequence (whole entry): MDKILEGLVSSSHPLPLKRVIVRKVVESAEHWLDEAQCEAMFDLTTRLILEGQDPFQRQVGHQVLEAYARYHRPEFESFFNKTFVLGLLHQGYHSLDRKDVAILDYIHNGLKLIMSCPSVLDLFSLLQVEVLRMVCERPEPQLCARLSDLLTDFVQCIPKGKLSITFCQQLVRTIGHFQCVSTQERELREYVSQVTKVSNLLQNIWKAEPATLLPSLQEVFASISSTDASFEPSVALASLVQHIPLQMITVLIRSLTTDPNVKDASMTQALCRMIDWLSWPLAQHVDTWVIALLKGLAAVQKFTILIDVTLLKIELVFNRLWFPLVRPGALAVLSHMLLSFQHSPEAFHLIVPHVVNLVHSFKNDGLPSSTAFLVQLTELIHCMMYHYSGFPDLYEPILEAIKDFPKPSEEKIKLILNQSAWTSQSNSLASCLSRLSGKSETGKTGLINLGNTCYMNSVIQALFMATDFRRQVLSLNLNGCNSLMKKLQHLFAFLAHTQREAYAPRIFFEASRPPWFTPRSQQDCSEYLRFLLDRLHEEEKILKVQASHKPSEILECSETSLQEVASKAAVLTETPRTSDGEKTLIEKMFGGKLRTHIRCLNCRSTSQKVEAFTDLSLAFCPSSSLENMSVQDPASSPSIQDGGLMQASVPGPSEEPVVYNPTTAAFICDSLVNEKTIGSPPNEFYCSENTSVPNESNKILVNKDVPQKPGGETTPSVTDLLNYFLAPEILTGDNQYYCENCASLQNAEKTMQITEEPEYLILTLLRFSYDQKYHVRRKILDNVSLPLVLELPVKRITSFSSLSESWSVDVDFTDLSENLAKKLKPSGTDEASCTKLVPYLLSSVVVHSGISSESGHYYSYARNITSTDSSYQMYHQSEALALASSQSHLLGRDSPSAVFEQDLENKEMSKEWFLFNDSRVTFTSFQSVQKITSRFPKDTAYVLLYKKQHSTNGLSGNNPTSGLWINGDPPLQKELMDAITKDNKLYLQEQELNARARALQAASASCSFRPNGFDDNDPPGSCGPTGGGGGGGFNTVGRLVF
Method in brief: as §1

[4] = biological target: T3, USP39 (UniProt Q53GS9)
T3 sequence (whole entry): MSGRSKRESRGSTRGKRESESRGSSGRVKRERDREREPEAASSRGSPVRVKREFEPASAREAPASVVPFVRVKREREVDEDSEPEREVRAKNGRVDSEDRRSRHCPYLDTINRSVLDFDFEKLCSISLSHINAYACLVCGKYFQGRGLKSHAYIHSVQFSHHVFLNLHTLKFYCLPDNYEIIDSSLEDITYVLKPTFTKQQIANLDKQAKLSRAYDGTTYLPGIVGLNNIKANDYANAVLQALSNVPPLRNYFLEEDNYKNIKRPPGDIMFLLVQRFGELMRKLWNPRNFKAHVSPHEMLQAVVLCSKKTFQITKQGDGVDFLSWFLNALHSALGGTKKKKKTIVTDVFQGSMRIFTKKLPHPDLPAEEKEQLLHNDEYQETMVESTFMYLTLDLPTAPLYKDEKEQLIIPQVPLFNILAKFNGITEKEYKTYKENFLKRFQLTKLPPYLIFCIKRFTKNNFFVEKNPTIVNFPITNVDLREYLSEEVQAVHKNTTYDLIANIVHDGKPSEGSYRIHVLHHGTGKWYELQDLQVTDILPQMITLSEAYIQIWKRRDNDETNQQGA
Method in brief: as §1

[5] = biological target: T4, USP4 (UniProt Q13107)
T4 sequence (whole entry): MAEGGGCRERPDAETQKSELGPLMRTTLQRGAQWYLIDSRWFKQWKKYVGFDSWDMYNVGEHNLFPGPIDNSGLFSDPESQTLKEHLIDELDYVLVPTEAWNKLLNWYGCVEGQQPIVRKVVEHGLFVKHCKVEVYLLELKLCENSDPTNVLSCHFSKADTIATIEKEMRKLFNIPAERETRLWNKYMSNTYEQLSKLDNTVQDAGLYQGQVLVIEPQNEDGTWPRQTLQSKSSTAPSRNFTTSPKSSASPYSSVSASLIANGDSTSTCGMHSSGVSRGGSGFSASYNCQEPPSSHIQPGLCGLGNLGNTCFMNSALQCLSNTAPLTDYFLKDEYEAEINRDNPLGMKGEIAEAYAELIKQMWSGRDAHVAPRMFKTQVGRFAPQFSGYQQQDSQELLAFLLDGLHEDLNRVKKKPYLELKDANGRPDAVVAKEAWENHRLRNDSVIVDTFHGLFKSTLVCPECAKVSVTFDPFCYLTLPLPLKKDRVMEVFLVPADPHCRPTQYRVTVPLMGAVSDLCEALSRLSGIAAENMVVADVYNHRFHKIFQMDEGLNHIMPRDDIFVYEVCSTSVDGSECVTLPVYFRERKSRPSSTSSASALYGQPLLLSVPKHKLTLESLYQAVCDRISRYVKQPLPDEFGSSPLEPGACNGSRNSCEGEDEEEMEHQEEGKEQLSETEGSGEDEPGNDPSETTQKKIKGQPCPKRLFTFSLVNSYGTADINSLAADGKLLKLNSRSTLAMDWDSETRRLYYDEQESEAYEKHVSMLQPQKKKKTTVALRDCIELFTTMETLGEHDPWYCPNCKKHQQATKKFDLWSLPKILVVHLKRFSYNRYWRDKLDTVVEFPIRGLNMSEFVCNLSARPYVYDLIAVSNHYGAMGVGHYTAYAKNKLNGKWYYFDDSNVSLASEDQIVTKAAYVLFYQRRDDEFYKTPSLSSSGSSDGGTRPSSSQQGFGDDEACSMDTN
Method in brief: as §1

Measured: log2 ratio of Biotin-Ahx-Ub-VS probe labelling

Sequence of USP34 (Q70CQ2 whole entry, the tested form may be a part): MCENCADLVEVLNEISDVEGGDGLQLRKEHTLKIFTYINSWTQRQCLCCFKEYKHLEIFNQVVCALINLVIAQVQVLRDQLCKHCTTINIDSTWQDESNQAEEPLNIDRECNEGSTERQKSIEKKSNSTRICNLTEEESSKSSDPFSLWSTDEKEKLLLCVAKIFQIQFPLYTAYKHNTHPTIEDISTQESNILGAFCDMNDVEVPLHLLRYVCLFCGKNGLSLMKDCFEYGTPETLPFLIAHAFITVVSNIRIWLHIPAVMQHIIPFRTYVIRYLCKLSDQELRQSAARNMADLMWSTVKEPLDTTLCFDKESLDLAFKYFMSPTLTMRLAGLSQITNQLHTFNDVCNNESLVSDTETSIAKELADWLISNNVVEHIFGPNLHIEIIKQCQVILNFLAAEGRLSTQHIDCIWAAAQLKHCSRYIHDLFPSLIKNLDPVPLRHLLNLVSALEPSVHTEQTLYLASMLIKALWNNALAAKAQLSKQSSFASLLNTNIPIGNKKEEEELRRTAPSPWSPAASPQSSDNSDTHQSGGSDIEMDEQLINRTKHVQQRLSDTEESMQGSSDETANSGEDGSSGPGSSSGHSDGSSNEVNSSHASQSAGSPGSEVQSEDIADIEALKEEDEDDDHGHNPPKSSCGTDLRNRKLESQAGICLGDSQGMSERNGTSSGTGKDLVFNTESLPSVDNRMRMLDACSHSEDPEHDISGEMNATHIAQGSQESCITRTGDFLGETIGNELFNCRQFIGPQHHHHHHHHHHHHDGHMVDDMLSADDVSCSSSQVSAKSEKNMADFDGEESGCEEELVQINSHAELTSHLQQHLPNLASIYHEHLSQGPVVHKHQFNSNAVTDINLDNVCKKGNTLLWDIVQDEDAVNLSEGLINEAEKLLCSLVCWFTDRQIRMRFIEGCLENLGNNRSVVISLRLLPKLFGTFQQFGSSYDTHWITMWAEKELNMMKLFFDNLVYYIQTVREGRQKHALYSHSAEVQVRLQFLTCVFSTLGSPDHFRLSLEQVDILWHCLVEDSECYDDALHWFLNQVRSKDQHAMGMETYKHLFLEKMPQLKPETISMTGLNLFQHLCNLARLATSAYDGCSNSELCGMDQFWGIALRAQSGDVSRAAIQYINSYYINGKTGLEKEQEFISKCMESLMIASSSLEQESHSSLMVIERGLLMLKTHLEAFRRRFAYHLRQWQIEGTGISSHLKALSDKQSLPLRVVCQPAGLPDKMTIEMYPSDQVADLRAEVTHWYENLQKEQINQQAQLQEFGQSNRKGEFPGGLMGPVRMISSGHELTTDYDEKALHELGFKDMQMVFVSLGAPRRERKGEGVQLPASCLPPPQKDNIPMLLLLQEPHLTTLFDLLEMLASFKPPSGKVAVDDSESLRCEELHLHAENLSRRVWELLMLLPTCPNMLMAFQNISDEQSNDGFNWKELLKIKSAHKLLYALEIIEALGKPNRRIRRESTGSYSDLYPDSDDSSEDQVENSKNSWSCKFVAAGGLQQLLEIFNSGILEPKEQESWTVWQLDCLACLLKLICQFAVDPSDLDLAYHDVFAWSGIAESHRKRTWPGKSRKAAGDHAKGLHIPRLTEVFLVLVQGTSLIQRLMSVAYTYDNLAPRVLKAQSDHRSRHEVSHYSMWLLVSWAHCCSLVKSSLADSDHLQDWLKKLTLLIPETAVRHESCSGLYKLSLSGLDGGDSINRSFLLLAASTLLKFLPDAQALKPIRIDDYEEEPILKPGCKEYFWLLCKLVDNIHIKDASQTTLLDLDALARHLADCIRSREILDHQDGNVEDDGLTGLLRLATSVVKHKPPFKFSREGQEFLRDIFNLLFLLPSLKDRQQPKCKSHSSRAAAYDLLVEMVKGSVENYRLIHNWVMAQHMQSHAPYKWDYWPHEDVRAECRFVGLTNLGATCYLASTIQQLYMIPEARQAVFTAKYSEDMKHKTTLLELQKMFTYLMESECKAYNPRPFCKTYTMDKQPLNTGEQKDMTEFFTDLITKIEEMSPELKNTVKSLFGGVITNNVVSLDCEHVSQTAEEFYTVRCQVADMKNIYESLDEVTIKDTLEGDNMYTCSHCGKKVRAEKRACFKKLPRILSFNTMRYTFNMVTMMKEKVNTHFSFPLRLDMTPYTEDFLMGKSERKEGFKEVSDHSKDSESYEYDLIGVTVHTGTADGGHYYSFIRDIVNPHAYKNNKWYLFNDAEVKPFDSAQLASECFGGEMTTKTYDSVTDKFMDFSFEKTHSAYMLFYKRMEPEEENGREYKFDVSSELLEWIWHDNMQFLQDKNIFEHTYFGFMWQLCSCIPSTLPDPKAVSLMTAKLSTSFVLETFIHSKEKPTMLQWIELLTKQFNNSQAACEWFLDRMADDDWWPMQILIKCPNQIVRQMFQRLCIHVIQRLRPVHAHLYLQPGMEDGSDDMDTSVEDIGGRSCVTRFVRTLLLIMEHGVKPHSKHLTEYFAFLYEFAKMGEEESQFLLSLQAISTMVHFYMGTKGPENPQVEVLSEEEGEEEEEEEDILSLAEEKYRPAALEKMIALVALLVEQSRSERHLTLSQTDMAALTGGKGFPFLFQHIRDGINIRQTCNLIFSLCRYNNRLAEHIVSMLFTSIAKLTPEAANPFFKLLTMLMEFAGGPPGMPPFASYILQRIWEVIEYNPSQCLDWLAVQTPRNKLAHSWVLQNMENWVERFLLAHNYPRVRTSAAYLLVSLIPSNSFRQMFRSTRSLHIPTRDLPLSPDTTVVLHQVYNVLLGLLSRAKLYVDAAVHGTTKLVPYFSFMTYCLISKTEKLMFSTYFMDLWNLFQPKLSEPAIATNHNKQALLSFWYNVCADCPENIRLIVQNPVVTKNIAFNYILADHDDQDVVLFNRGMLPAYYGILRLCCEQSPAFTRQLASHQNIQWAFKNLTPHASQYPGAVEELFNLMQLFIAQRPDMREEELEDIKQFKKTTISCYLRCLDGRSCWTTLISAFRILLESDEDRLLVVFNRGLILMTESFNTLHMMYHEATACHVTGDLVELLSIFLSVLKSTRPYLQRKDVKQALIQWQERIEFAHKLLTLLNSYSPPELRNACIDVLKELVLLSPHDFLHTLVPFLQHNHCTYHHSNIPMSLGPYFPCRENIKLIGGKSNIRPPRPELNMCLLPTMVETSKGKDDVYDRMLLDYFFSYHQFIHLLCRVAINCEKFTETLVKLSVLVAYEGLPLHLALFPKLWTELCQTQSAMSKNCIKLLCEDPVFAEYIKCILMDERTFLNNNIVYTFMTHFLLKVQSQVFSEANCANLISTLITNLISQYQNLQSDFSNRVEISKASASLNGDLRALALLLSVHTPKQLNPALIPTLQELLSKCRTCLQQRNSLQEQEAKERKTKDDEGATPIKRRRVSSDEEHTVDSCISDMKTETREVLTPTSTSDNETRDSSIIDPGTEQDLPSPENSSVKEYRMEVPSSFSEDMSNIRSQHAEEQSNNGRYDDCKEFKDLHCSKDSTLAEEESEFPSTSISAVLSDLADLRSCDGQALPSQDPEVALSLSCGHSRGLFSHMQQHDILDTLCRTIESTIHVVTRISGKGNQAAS

CC1CN(c2ccc(NC(=O)CCl)cc2)CC(C)O1 (stereo not given)
inactive: [1] -0.087 | [2] -0.162 | [3] 0.0369 | [4] 0.216 | [5] -0.104

— the supplement of paper PMC11732987, “Enantioselective OTUD7B fragment discovery through chemoproteomics screening and high-throughput optimisation” (Communications Chemistry, 2025)
